Read-out in test [1]: Urokinase-type plasminogen activator receptor (uPAR), PLAUR (gene 5329)
Briefly: BSK_4H_uPAR: BioMAP Diversity Plus: 4H Assay for Urokinase-type plasminogen activator receptor (uPAR) Biomarker Activity (AID 2283030). As to conditions: primary human endothelial cells (HUVEC); actives raise or lower the signal. An outline of the steps: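 Chemicals are dosed onto human vascular endothelial primary cells (umbilical vein). After 24 h, uPAR is read by ELISA. Gain or loss of signal is fitted relative to DMSO.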

Read-out in test [2]: Vascular endothelial growth factor receptor 2 (Homo sapiens) (UniProt P35968)
Briefly: BSK_4H_VEGFRII: BioMAP Diversity Plus: 4H Assay for Vascular endothelial growth factor receptor 2 (VEGFR2) Biomarker Activity (AID 2283031).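 On AC50: cell-surface VEGFR2 protein level quantified by ELISA.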 As to conditions: primary human endothelial cells (HUVEC); actives raise or lower the signal. An outline of the steps:
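VEGFRII levels on human vascular endothelial primary cells were determined by ELISA at 24 hours post-dosing, with gain- or loss-of-signal fitted against DMSO controls.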

Read-out in test [3]: Human Leukocyte Antigen - DR isotype (HLADR), HLA-DRA (gene 3122)
Briefly: BSK_BE3C_HLADR: BioMAP Diversity Plus: BE3C Assay for Human Leukocyte Antigen - DR isotype (HLADR) Biomarker Activity (AID 2283032). Particulars: primary human bronchial epithelial cells; actives raise or lower the signal. An outline of the steps: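 Cell-surface HLA-DR ELISA readout at 24 h after dosing in the BE3C primary human lung bronchial epithelial system; gain or loss of signal against DMSO, with parallel sulforhodamine B staining of total protein for overt cytotoxicity.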

Read-out in test [4]: Vascular cell adhesion molecule 1 (VCAM1), VCAM1 (gene 7412)
Briefly: BSK_4H_VCAM1: BioMAP Diversity Plus: 4H Assay for Vascular cell adhesion molecule 1 (VCAM1) Biomarker Activity (AID 2283033).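 On outcome: cell-surface VCAM-1 protein measured by ELISA.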 Particulars: primary human endothelial cells (HUVEC); actives raise or lower the signal. An outline of the steps:
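VCAM-1 ELISA read 24 h after chemical dosing of HUVEC in the BioMAP 4H system, with gain or loss of signal fitted relative to DMSO. Parallel SRB staining (560 nm) checked overt cytotoxicity.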

Read-out in test [5]: Interferon-gamma inducible Protein 10 (IP10), CXCL10 (gene 3627)
Briefly: BSK_BE3C_IP10: BioMAP Diversity Plus: BE3C Assay for Interferon-gamma inducible Protein 10 (IP10) Biomarker Activity (AID 2283034). Particulars: primary human bronchial epithelial cells; actives raise or lower the signal. The procedure, abridged:
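IP-10 quantified by ELISA in human primary bronchial epithelial cell cultures at 24 hours post-dosing. Gain or loss of signal fitted relative to DMSO; parallel SRB staining assessed overt cytotoxicity.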

Read-out in test [6]: Monokine induced gamma interferon (MIG), CXCL9 (gene 4283)
Briefly: BSK_BE3C_MIG: BioMAP Diversity Plus: BE3C Assay for Monokine induced gamma interferon (MIG) Biomarker Activity (AID 2283035). As to conditions: primary human bronchial epithelial cells; actives raise or lower the signal. The procedure, abridged: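 Dose cells (human primary bronchial epithelial), incubate 24 h, quantify MIG by ELISA, then fit concentration–response in both directions relative to DMSO control.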

Read-out in test [7]: Transforming growth factor beta 1 (TGFb1), TGFB1 (gene 7040)
Briefly: BSK_BE3C_TGFb1: BioMAP Diversity Plus: BE3C Assay for Transforming growth factor beta 1 (TGFb1) Biomarker Activity (AID 2283036;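 on outcome: TGF-b1 protein level measured by ELISA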). Particulars: primary human bronchial epithelial cells; actives raise or lower the signal. An outline of the steps: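 ELISA readout of TGF-b1 from human lung bronchial epithelial primary cells, taken 24 h post-treatment. Gain or loss of signal fitted relative to DMSO baseline, with parallel SRB staining for overt cytotoxicity.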

Read-out in test [8]: Plasminogen activator inhibitor-1 (PAI1), SERPINE1 (gene 5054)
Briefly: BSK_BE3C_PAI1: BioMAP Diversity Plus: BE3C Assay for Plasminogen activator inhibitor-1 (PAI1) Biomarker Activity (AID 2283037). As to conditions: primary human bronchial epithelial cells; actives raise or lower the signal. The procedure, abridged: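 PAI-1 was measured by ELISA in human primary bronchial epithelial cultures 24 h after chemical dosing, with cytotoxicity checked by SRB total-protein staining in parallel cultures. Activity was fitted in both directions relative to DMSO.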

Read-out in test [9]: urokinase plasminogen activator (uPA), PLAU (gene 5328)
Briefly: BSK_BE3C_uPA: BioMAP Diversity Plus: BE3C Assay for urokinase plasminogen activator (uPA) Biomarker Activity (AID 2283038).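 On outcome: uPA protein level quantified by ELISA in cell cultures; uPA read one day after compound addition.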 Particulars: primary human bronchial epithelial cells; actives raise or lower the signal. An outline of the steps:
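Measured by ELISA: uPA from human primary bronchial epithelial cells 24 h after chemical treatment. Values derive from bidirectional curve fitting with DMSO serving as negative control. Total protein by SRB staining in parallel wells flagged overt cytotoxicity.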

Read-out in test [10]: Urokinase-type plasminogen activator receptor (uPAR), PLAUR (gene 5329)
Briefly: BSK_BE3C_uPAR: BioMAP Diversity Plus: BE3C Assay for Urokinase-type plasminogen activator receptor (uPAR) Biomarker Activity (AID 2283039).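 On outcome: cells exposed to compound for one day before measurement.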 Particulars: primary human bronchial epithelial cells; actives raise or lower the signal. An outline of the steps: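 uPAR levels were measured by ELISA after 24 h compound treatment of primary human bronchial epithelial cells, fitted in both directions relative to DMSO. Parallel SRB staining served as the cytotoxicity read-out.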

Some compounds were tested as several samples or in several runs, with calls that do not always agree. The source made the active and inactive calls. How the source made its calls: active means hit-call score of the fitted dose curve at least 0.9, where 1 is the maximum; inactive means score below 0.9.

`Nc1ccc([N+](=O)[O-])cc1Cl`: the result in test [1], in [2], in [3], in [4], in test [5] and in test [6] was inactive. Besides, the outcome in test [7], in [8], in test [9] and in test [10] was inactive.

Consider `Cc1ccc([N+](=O)[O-])cc1C`, for which the result in [1], in [2], in [3], in test [4], in [5] and in test [6] was inactive. For the same compound, the outcome in test [7], in test [8], in test [9] and in test [10] was inactive.

As for `CCCCC(CC)COC(=O)c1c(Br)c(Br)c(Br)c(Br)c1C(=O)OCC(CC)CCCC` (configuration not stated), the result in [1], in test [2], in [3], in test [4], in test [5] and in [6] was inactive. Further, the result in [7], in test [8], in test [9] and in [10] was inactive.

With `CCCCCCCc1ccc(O)cc1`, the AC50 in test [1] was 38.4 µM (active); in test [3], 32.1 µM (active); in test [4], 35.1 µM (active); in test [5] it was 35 µM (active); in test [6], 37.6 µM (active); in test [7] it was 37.3 µM (active). In addition, the AC50 in test [8] was 39.3 µM (active); in test [9] it was 39.1 µM (active); in test [10] it was 39.3 µM (active). Besides, the outcome in [2] was inactive.

Regarding `N#Cc1cc([N+](=O)[O-])ccc1N`, the outcome in [1], in test [2], in [3], in [4], in [5] and in test [6] was inactive. The outcome in test [7], in [8], in test [9] and in test [10] was inactive.

Consider `CCCCc1ccccc1`, for which the outcome in test [1], in [2], in [3], in test [4], in [5] and in test [6] was inactive. The result in [7], in test [8], in test [9] and in test [10] was inactive.

As for `O=S1(=O)OCC2C(CO1)C1(Cl)C(Cl)=C(Cl)C2(Cl)C1(Cl)Cl` (configuration not stated), the half-maximal activity concentration (AC50) was 9.1 µM (active) in test [1] and 20 µM (active) in [4]. The outcome in [2], in [3], in test [5], in test [6], in test [7] and in [8] was inactive. Besides, the outcome in [9] and in test [10] was inactive.

As for `COP(N)(=S)OC`, the outcome in test [1], in test [2], in test [3], in [4], in test [5] and in [6] was inactive. The result in test [7], in test [8], in test [9] and in test [10] was inactive.

As to `ClC1=C(Cl)C2(Cl)C3C(Cl)C(Cl)CC3C1(Cl)C2(Cl)Cl` (configuration not stated), the AC50 in test [1] was 38 µM (active); in [2], 30.3 µM (active); in test [3] it was 15.2 µM (active); in test [4], 27.3 µM (active); in test [5], 34.9 µM (active); in [6] it was 30.6 µM (active). Further, the concentration at half-maximal activity (AC50) in test [7] was 9.17 µM (active); in test [8] it was 36.1 µM (active). Also, the outcome in [9] and in test [10] was inactive.

Turning to `CCCCN(CCCC)SN(C)C(=O)Oc1cccc2c1OC(C)(C)C2`, the half-maximal activity concentration (AC50) was 37.1 µM (active) in [1], 31 µM (active) in [2] and 30.4 µM (active) in test [4]. Moreover, the result in test [3], in test [5], in [6], in test [7], in [8] and in test [9] was inactive. Further, in test [10], the result was inactive.

Regarding `CCOP(=S)(OCC)SCSCC`, the outcome in [1], in test [2], in test [3], in [4], in test [5] and in test [6] was inactive. The result in test [7], in test [8], in [9] and in [10] was inactive.

With `OCC1CO1` (configuration not stated), the outcome in test [1], in [2], in [3], in [4], in test [5] and in test [6] was inactive. Besides, the outcome in test [7], in [8], in [9] and in test [10] was inactive.

As for `[N-]=[N+]=[N-]`, the result in test [1], in [2], in test [3], in test [4], in [5] and in [6] was inactive. Besides, the result in [7], in test [8], in test [9] and in [10] was inactive.

With `Nc1ccc2ccccc2c1`, the outcome in test [1], in [2], in test [3], in [4], in test [5] and in test [6] was inactive. Besides, the outcome in test [7], in [8], in test [9] and in test [10] was inactive.

In the case of `COP(=O)(CCC(=O)NCO)OC`, the outcome in test [1], in test [2], in test [3], in test [4], in [5] and in [6] was inactive. The result in [8], in test [9] and in [10] was inactive.

For `CCOP(=S)(S)OCC`, the result in test [1], in [2], in test [3], in test [4], in test [5] and in test [6] was inactive. Also, the result in [7], in test [8], in [9] and in test [10] was inactive.

Turning to `OCC(F)(F)OC(F)(F)C(F)(F)OC(F)(F)CO`, the result in test [1], in [2], in test [3], in [4], in [5] and in test [6] was inactive. Further, the result in test [8], in test [9] and in test [10] was inactive.

Consider `CC(O)C(F)(F)C(F)(F)F` (configuration not stated), for which the outcome in test [1], in [2], in [3], in test [4], in [5] and in test [6] was inactive. For the same compound, the result in test [8], in [9] and in test [10] was inactive.

For the compound `c1nc[nH]n1`, the outcome in test [1], in test [2], in test [3], in test [4], in [5] and in test [6] was inactive. Also, the outcome in test [7], in test [8], in test [9] and in test [10] was inactive.

`CC(Cl)(Cl)C(=O)O`: the result in test [1], in test [2], in test [3], in [4], in [5] and in test [6] was inactive. The outcome in test [7], in test [8], in test [9] and in test [10] was inactive.

`O=C(O)C(F)(OC(F)(F)C(F)(F)C(F)(F)F)C(F)(F)F` (configuration not stated): the outcome in [1], in test [2], in test [3], in test [4], in test [5] and in [6] was inactive. Further, the result in test [8], in test [9] and in [10] was inactive. Besides, the half-maximal activity concentration (AC50) in [8] was 0.22 µM (active).

In general, AC50 refers to the concentration giving half of the maximal activity seen.

These data come from PubChem BioAssay (EPA / NIEHS).
